Test results published in paper PMC5540273 (PLoS ONE, 2017).

System: T1, DCAMKL1
T1 construct: gene DCLK1
Details: concentration: 1 μM, replicates: in singlicate; n = 1
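Further: KINOMEscan kinase panel screen.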

| SMILES | %Inh [%] |
| --- | --- |
| CN1C(=O)C(Nc2ccccc2)=C(c2ccccc2)C1=O [SB-300079] | 22 |
| CCC(=O)c1c(-c2ccccc2)c2cc(Cl)ccc2c(=O)n1Cc1ccc(C(=O)O)cc1 | 8 |
| COc1cc(Nc2nccc(N3CCC(NC(=O)C(C)c4ccc(Cl)cc4)C3)n2)cc(OC)c1OC (stereo not drawn) [GSK1379757] | 11 |
| O=C(NCc1cccs1)c1cc(C(=O)c2c(Cl)cccc2Cl)c[nH]1 [GW823670] | 14 |
| Cl.c1ccc(Cn2cnc3cc(Nc4ncnc5ccccc45)ccc32)cc1 [GW272142] | 4 |
| COc1cc2ncn(-c3cc(OCc4ccc(S(C)(=O)=O)cc4)c(C(N)=O)s3)c2cc1OC [GW869979] | 1 |
| CCS(=O)c1ccc(-c2coc3ccc(-c4nnc(C)o4)cc23)cc1 (stereo not drawn) | 36 |
| O=C(Nc1n[nH]c2nc(-c3ccccc3)c(Br)cc12)C1CC1 [SB-708998] | 0 |
| Cl.NS(=O)(=O)c1cccc(Nc2cc(-c3ccc(F)cc3)n[nH]2)c1 [GW824645] | 15 |
| COC(=O)c1c(-c2ccccc2)c2cc(Br)ccc2c(=O)n1Cc1ccc(NC(=O)CCC(=O)O)cc1 | 16 |
| CCCNC(=O)Nc1ccc(Oc2ncnc3ccn(C)c23)cc1 | 35 |
| FC(F)(F)c1ccc(-c2ncn(CCCN3CCOCC3)c2-c2ccncc2)cc1 [SB-217780] | 13 |
| Cc1c(Cn2c(C)nn3c(=O)cc(N4CCO[C@H](C)C4)nc23)cccc1C(F)(F)F [GSK2373690] | 0 |
| COc1cccc(-n2cnc3c(N)ncnc32)c1 [SKF-97416] | 0 |
| Nc1nc(N)c2nc(-c3ccccc3)[nH]c2n1 [SKF-12778] | 15 |
| COc1ccc(CNC(=O)NC2CCN(c3ccnc(Nc4ccc(F)cc4)n3)C2)cc1 (stereo not drawn) [GSK1379706] | 14 |
| COc1cccc(C2=C(N(C)c3ccccc3)C(=O)NC2=O)c1 [SB-334865] | 18 |
| COc1ccc(-c2cc3c(C)nc(N)nc3n([C@H]3CC[C@H](OCCO)CC3)c2=O)cn1 | 0 |

| SMILES | %Inh [%] |
| --- | --- |
| Nc1ncnc2c1ncn2-c1cccc2ccccc12 [SKF-97184] | 0 |
| Cc1ccc(-c2ccc3c(ccc4sc5c(c43)NC[C@@H](C)N=C5N(C)C)n2)cn1 | 9 |
| COc1cccc(C2=C(Nc3cccc(C(=O)O)c3)C(=O)NC2=O)c1 [SB-390770] | 12 |
| Cc1nc(N(C)[C@H]2CN(C(=O)CC#N)CC[C@H]2C)c2cc[nH]c2n1 | 6 |
| CN(C)c1cc(-c2ccc3c(N)n[nH]c3c2)nc(N)n1 [GSK2219329] | 9 |
| COc1ccc(-c2cc3c(C)nc(N)nc3n([C@H]3CC[C@H](O)CC3)c2=O)cn1 | 0 |
| OCCCNc1nccc(-c2c(-c3cccc(C(F)(F)F)c3)nn3cc(C(F)(F)F)ccc23)n1 [GW630813] | 40 |
| O=C(Nc1n[nH]c2cc(-c3ccccc3F)ccc12)C1CC1 [SB-733371] | 16 |
| Nc1nc(-c2ccccc2F)c(-c2ccnc3ccccc23)s1 [GW560459] | 12 |
| Cn1c(=O)c(F)c(Nc2ccc(I)cc2F)c2c(=O)n(OC[C@H](O)CO)cnc21 | 13 |
| Cc1cc(Nc2nc(-c3cccc(C)n3)nc3ccccc23)ccn1 [GW872411] | 26 |
| COc1cc2nccc(Nc3ccc(OCc4ccc(NC(C)=O)cc4)cc3)c2cc1OC.Cl [GW440135] | 4 |
| Cc1nnc(-c2ccc(C)c(-c3ccc(C(=O)O)cc3)c2)o1 [GW608005] | 0 |
| CCS(=O)(=O)c1ccc(OC)c(Nc2ncc(-c3ccc(F)cc3)o2)c1.Cl [GW591947] | 9 |
| CCc1ccc(-c2ccc3c(c2)-c2nn(C)cc2S(=O)(=O)N3C)cc1 | 22 |
| CCC(=O)c1c(-c2ccccc2)c2cc(Cl)ccc2c(=O)n1Cc1cc(S(C)(=O)=O)n(CCC(C)(C)O)n1 | 15 |
| C[C@@H]1CC[C@H](C(=O)NC2CCCCC2)CN1c1cc(-c2ccc3c(N)n[nH]c3c2)nc(N)n1 [GSK2291363] | 14 |
| O=c1cc(N2CCOCC2)nc2n(Cc3ccc(F)c(Cl)c3)ccn12 [GSK2297099] | 0 |

System: T2, DCAMKL2
T2 construct: gene DCLK2
Details: concentration: 1 μM, replicates: in singlicate; n = 1

| SMILES | %Inh [%] |
| --- | --- |
| CN1C(=O)C(Nc2ccccc2)=C(c2ccccc2)C1=O [SB-300079] | 0 |
| CCC(=O)c1c(-c2ccccc2)c2cc(Cl)ccc2c(=O)n1Cc1ccc(C(=O)O)cc1 | 0 |
| COc1cc(Nc2nccc(N3CCC(NC(=O)C(C)c4ccc(Cl)cc4)C3)n2)cc(OC)c1OC (stereo not drawn) [GSK1379757] | 0 |
| O=C(NCc1cccs1)c1cc(C(=O)c2c(Cl)cccc2Cl)c[nH]1 [GW823670] | 18 |
| Cl.c1ccc(Cn2cnc3cc(Nc4ncnc5ccccc45)ccc32)cc1 [GW272142] | 20 |
| COc1cc2ncn(-c3cc(OCc4ccc(S(C)(=O)=O)cc4)c(C(N)=O)s3)c2cc1OC [GW869979] | 19 |
| CCS(=O)c1ccc(-c2coc3ccc(-c4nnc(C)o4)cc23)cc1 (stereo not drawn) | 0 |
| O=C(Nc1n[nH]c2nc(-c3ccccc3)c(Br)cc12)C1CC1 [SB-708998] | 0 |
| Cl.NS(=O)(=O)c1cccc(Nc2cc(-c3ccc(F)cc3)n[nH]2)c1 [GW824645] | 44 |
| COC(=O)c1c(-c2ccccc2)c2cc(Br)ccc2c(=O)n1Cc1ccc(NC(=O)CCC(=O)O)cc1 | 0 |
| CCCNC(=O)Nc1ccc(Oc2ncnc3ccn(C)c23)cc1 | 0 |
| FC(F)(F)c1ccc(-c2ncn(CCCN3CCOCC3)c2-c2ccncc2)cc1 [SB-217780] | 35 |
| Cc1c(Cn2c(C)nn3c(=O)cc(N4CCO[C@H](C)C4)nc23)cccc1C(F)(F)F [GSK2373690] | 17 |
| COc1cccc(-n2cnc3c(N)ncnc32)c1 [SKF-97416] | 4 |
| Nc1nc(N)c2nc(-c3ccccc3)[nH]c2n1 [SKF-12778] | 0 |
| COc1ccc(CNC(=O)NC2CCN(c3ccnc(Nc4ccc(F)cc4)n3)C2)cc1 (stereo not drawn) [GSK1379706] | 60 |
| COc1cccc(C2=C(N(C)c3ccccc3)C(=O)NC2=O)c1 [SB-334865] | 0 |
| COc1ccc(-c2cc3c(C)nc(N)nc3n([C@H]3CC[C@H](OCCO)CC3)c2=O)cn1 | 0 |

| SMILES | %Inh [%] |
| --- | --- |
| Nc1ncnc2c1ncn2-c1cccc2ccccc12 [SKF-97184] | 13 |
| Cc1ccc(-c2ccc3c(ccc4sc5c(c43)NC[C@@H](C)N=C5N(C)C)n2)cn1 | 0 |
| COc1cccc(C2=C(Nc3cccc(C(=O)O)c3)C(=O)NC2=O)c1 [SB-390770] | 0 |
| Cc1nc(N(C)[C@H]2CN(C(=O)CC#N)CC[C@H]2C)c2cc[nH]c2n1 | 0 |
| CN(C)c1cc(-c2ccc3c(N)n[nH]c3c2)nc(N)n1 [GSK2219329] | 0 |
| COc1ccc(-c2cc3c(C)nc(N)nc3n([C@H]3CC[C@H](O)CC3)c2=O)cn1 | 0 |
| OCCCNc1nccc(-c2c(-c3cccc(C(F)(F)F)c3)nn3cc(C(F)(F)F)ccc23)n1 [GW630813] | 0 |
| O=C(Nc1n[nH]c2cc(-c3ccccc3F)ccc12)C1CC1 [SB-733371] | 0 |
| Nc1nc(-c2ccccc2F)c(-c2ccnc3ccccc23)s1 [GW560459] | 1 |
| Cn1c(=O)c(F)c(Nc2ccc(I)cc2F)c2c(=O)n(OC[C@H](O)CO)cnc21 | 20 |
| Cc1cc(Nc2nc(-c3cccc(C)n3)nc3ccccc23)ccn1 [GW872411] | 0 |
| COc1cc2nccc(Nc3ccc(OCc4ccc(NC(C)=O)cc4)cc3)c2cc1OC.Cl [GW440135] | 0 |
| Cc1nnc(-c2ccc(C)c(-c3ccc(C(=O)O)cc3)c2)o1 [GW608005] | 0 |
| CCS(=O)(=O)c1ccc(OC)c(Nc2ncc(-c3ccc(F)cc3)o2)c1.Cl [GW591947] | 0 |
| CCc1ccc(-c2ccc3c(c2)-c2nn(C)cc2S(=O)(=O)N3C)cc1 | 0 |
| CCC(=O)c1c(-c2ccccc2)c2cc(Cl)ccc2c(=O)n1Cc1cc(S(C)(=O)=O)n(CCC(C)(C)O)n1 | 22 |
| C[C@@H]1CC[C@H](C(=O)NC2CCCCC2)CN1c1cc(-c2ccc3c(N)n[nH]c3c2)nc(N)n1 [GSK2291363] | 24 |
| O=c1cc(N2CCOCC2)nc2n(Cc3ccc(F)c(Cl)c3)ccn12 [GSK2297099] | 0 |
